# Results: ChEMBL document CHEMBL5308504, “Tm Shift (DSF) assay results for EUbOPEN Chemogenomics Library” (2023)
# Several values for one entry are separate records, joined by “and”; a condition that tells them apart may be missing. Equal entries are not always repeated.
# Key:
# Details in all cases: Compound concentration 20.0 uM, Protein concentration 2.0 uM, Result type QC Liability
# [1] = target: Tyrosine-protein kinase ABL1 (Homo sapiens) (UniProt P00519)
# [2] = target: Cyclin-dependent kinase 2 (Homo sapiens) (UniProt P24941)
# [3] = target: Casein kinase I isoform delta (Homo sapiens) (UniProt P48730)
# Casein kinase I isoform delta (Homo sapiens), sequence (P48730 whole entry, looked up, canonical isoform): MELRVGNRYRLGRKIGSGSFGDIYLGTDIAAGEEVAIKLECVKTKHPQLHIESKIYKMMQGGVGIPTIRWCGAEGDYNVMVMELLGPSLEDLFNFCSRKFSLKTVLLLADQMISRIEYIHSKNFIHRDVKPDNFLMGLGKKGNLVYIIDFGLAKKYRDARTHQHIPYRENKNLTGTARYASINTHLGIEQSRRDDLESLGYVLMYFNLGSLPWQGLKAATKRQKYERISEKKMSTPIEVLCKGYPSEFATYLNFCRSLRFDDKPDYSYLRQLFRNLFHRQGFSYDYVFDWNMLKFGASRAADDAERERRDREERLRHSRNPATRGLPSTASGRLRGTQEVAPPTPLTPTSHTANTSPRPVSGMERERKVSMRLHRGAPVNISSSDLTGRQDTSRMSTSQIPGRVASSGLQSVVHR
# [4] = target: Glycogen synthase kinase-3 beta (Homo sapiens) (UniProt P49841)
# Glycogen synthase kinase-3 beta (Homo sapiens), sequence (P49841 whole entry, looked up): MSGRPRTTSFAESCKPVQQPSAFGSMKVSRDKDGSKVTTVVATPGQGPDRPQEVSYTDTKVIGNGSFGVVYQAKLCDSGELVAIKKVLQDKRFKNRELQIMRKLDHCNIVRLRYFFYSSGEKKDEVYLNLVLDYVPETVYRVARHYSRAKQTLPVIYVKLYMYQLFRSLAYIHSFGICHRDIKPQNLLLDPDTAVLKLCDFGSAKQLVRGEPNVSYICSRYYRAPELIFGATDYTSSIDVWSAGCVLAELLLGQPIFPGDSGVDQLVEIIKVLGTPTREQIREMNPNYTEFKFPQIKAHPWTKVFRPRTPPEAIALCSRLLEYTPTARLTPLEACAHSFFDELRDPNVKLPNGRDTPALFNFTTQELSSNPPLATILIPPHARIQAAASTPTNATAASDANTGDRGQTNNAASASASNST
# [5] = target: Mitogen-activated protein kinase 1 (Homo sapiens) (UniProt P28482)
# Mitogen-activated protein kinase 1 (Homo sapiens), sequence (P28482 whole entry): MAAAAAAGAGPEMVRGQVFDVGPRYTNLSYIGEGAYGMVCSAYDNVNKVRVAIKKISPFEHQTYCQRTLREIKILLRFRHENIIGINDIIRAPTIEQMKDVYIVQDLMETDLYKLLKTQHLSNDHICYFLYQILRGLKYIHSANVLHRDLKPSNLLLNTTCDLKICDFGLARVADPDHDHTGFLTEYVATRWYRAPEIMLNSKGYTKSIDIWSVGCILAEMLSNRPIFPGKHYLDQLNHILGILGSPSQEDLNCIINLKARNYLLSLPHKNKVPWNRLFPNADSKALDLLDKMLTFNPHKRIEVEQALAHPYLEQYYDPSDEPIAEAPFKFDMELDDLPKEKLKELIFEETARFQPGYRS
# [6] = target: T1, Aurora kinase A (Homo sapiens) (UniProt O14965)
# T1 sequence (whole entry): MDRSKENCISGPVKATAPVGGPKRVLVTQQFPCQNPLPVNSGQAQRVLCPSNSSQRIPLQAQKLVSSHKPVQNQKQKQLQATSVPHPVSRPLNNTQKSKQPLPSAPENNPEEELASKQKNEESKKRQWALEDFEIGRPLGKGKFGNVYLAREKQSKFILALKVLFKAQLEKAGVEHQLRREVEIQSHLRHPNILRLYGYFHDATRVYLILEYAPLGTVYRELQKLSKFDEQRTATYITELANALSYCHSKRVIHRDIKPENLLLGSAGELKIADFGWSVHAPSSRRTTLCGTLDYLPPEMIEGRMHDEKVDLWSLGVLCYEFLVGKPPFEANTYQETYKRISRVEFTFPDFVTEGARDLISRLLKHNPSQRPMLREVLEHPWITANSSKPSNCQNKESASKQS
# Tyrosine-protein kinase ABL1 (Homo sapiens), sequence (P00519 whole entry): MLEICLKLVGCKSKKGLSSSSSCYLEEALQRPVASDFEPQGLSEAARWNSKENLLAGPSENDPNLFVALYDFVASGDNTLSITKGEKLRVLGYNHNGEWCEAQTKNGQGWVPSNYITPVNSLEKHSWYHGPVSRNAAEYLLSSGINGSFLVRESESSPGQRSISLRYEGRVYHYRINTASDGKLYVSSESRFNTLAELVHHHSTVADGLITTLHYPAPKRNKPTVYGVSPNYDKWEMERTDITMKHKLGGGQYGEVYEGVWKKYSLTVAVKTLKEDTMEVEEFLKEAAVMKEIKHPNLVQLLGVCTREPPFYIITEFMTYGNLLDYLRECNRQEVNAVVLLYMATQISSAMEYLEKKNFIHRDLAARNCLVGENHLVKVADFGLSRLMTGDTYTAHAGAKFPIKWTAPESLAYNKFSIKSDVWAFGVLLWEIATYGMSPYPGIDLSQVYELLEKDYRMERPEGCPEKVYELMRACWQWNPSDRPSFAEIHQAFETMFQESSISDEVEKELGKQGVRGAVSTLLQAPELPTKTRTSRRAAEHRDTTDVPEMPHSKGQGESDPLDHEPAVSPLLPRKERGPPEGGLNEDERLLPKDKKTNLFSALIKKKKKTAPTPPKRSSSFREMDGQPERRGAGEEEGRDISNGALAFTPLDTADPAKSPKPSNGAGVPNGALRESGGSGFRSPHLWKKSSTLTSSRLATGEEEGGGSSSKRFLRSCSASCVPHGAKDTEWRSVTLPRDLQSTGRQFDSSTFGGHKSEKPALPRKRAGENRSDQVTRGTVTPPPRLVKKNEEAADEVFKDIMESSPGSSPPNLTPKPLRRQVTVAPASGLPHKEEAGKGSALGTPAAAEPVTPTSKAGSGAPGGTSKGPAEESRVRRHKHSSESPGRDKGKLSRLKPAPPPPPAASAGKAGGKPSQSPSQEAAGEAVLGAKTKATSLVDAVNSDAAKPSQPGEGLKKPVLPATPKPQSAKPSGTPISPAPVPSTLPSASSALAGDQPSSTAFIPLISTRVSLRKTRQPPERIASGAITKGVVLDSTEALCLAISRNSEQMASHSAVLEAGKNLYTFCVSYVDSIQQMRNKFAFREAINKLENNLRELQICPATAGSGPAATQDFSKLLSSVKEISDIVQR
SMILES,ΔTm [1],ΔTm [2],ΔTm [3],ΔTm [4],ΔTm [5],ΔTm [6]
COc1cc(OC)cc(-c2cc3cnc(N)nc3nc2NC(=O)NC(C)(C)C)c1,0.36 °C and 1.41 °C,0.84 °C and 0.15 °C,0.28 °C and -0.14 °C,-0.48 °C and 0.1 °C,0.47 °C and 0.55 °C,-0.29 °C and 1.1 °C
COc1ccc(C(F)(F)F)cc1NC(=O)Nc1ccc(Oc2cc(C)nc(N)n2)c2ccccc12,5.29 °C,1.11 °C,0.31 °C,1.99 °C,0.06 °C,-0.77 °C
C[C@@H]1Cc2c([nH]c3ccccc23)[C@@H](c2c(F)cc(/C=C/C(=O)O)cc2F)N1CC(C)(C)F,-0.24 °C,-0.07 °C,0.64 °C,0 °C,0.55 °C,-0.16 °C
C[C@@H]1CN(CC(=O)N2CC(C)(C)c3nc(CO)c(Cc4ccc(F)cc4)cc32)[C@@H](CN2CCOC[C@H]2C)CN1,0.35 °C,0.82 °C,-0.16 °C,-0.02 °C,0.01 °C,-0.39 °C
NCc1ccc(OCCCc2sc(-c3ccc4c(c3)/C(=N/Nc3nc5ccccc5s3)CCC4)nc2C(=O)O)cc1,0.43 °C,0.49 °C,-0.37 °C,-0.12 °C,-0.02 °C,1.25 °C
C[C@H](NC(=O)c1cnc2n1[C@](C)(Cc1ccc(C#N)cc1)C(=O)N2c1cc(Cl)c(F)c(Cl)c1)C(=O)NC1(c2ccccn2)CC1,0.04 °C,0.07 °C,0.77 °C,-3.42 °C,10.2 °C,0.19 °C
Fc1ccc(-c2nc(-c3ccc4ccccc4c3F)[nH]c2-c2ccncc2)cc1,4.64 °C,-0.5 °C,4.6 °C,8.59 °C,0.03 °C,0.26 °C
COc1ccc2c(O[C@@H]3C[C@H]4C(=O)N[C@]5(C(=O)O)CC5/C=C\CCCCC[C@H](NC(=O)OC5CCCC5)C(=O)N4C3)cc(-c3csc(NC(=O)C(C)C)n3)nc2c1C (stereo partly specified),0.27 °C [middle of 4 runs],0.77 °C [middle of 4 runs],0.4 °C [middle of 4 runs],-0.22 °C [middle of 4 runs],0.48 °C [middle of 4 runs],0.2 °C [middle of 4 runs]
NC1(c2ccc(-c3nc4c(O)ccnn4c3-c3ccccc3)cc2)CCC1,0.22 °C,-0.34 °C,0.07 °C,-0.72 °C,0.46 °C,0.43 °C
O=C(Nc1snnc1C(=O)Nc1ccc(N2CCCC2)cc1)c1cncc(C(F)(F)F)c1,0.66 °C,0.59 °C,1.04 °C,-1.38 °C,0.03 °C,-0.75 °C
COc1cc(C(=O)NCCOCCOCCOCC(=O)N[C@H](C(=O)N2C[C@@H](O)C[C@H]2C(=O)NCc2ccc(-c3scnc3C)cc2)C(C)(C)C)ccc1Nc1ncc(C(F)(F)F)c(Oc2cccc3c2C(=O)CC3)n1,-2.56 °C,-4.04 °C,0.94 °C,0 °C,0.73 °C,0.94 °C
CCCCc1oc2ccccc2c1C(=O)c1cc(I)c(OCCN(CC)CC)c(I)c1,0.12 °C,0.14 °C,0.32 °C,-0.84 °C,0.02 °C,-1.66 °C
CCn1c(=O)c2c(C)c(C(=O)N3CCC(O)CC3)sc2n(CCC(F)(F)F)c1=O,0.35 °C,0.49 °C,0.3 °C,-0.42 °C,0.14 °C,0.03 °C
Cc1cc(SCc2sc(-c3ccc(C(F)(F)F)cc3)nc2C)ccc1OCC(=O)O,0 °C,0.3 °C,1.18 °C,-1.11 °C,0.57 °C,-2.58 °C
Cc1c(CCC(=O)O)cccc1NC(=O)[C@@H](c1ccc(-c2cncc(Cl)c2)c(F)c1)C1CCCC1,1.34 °C,-0.35 °C,-0.06 °C,0.61 °C,-0.61 °C,4.78 °C
Cc1cc([N+](=O)[O-])c(NS(=O)(=O)c2cccc(C(=O)O)c2)cc1-c1cccnc1,0.08 °C,0.85 °C,0.28 °C,0.02 °C,0.58 °C,0.29 °C
O=C1CCCN1CCNc1nc(Nc2ccc(Cl)c(Cl)c2)ncc1C(F)(F)F,4.3 °C,5.26 °C,0.96 °C,3.17 °C,4.18 °C,11.2 °C
Clc1ccc(-c2nc3sccn3c2/C=N/OCc2ccc(Cl)c(Cl)c2)cc1,-0.76 °C,-0.94 °C,-2.09 °C,-0.83 °C,-0.15 °C,-1.05 °C

SMILES,ΔTm [1],ΔTm [2],ΔTm [3],ΔTm [4],ΔTm [5],ΔTm [6]
CNc1[nH]c(Nc2ccc(C(=O)N3CCOCC3)cc2OC)nc2ncc(Cl)c1-2,0.1 °C,-0.26 °C,4.5 °C,-1.11 °C,0.86 °C,1 °C
C[C@@H]1OCC2(CCN(c3cnc(Sc4ccnc(N)c4Cl)c(N)n3)CC2)[C@@H]1N,0.58 °C,0.91 °C,-0.25 °C,0.28 °C,0.06 °C,-0.32 °C
Cc1nc2ccc(Cl)cc2c(-c2ccccc2)c1CC(=O)O,0.63 °C,0.84 °C,0.35 °C,0.14 °C,0.28 °C,0.17 °C
COc1cc2nc([C@@H]3CCCS(=O)(=O)C3)n(C)c2cc1NC(=O)c1cccc(C(C)(F)F)n1,0.81 °C,0.09 °C,0.86 °C,-1.39 °C,0.05 °C,1.82 °C
Cn1nc(C(=O)NCc2ccc(C(=O)O)cc2)cc1-c1ccc2[nH]ccc2c1,0.76 °C,0.58 °C,0.39 °C,-0.55 °C,0.47 °C,0.09 °C
O=C(Cc1ccccc1)Nc1nnc(N2CC[C@@H]3[C@H]2CN3c2cccnn2)s1,0.18 °C,0.43 °C,-0.16 °C,-0.46 °C,0.3 °C,-0.66 °C
COc1cc(Nc2cnc(C#N)c(O[C@H](C)CN(C)C)n2)ncc1-c1cnn(C)c1,3.91 °C,0.23 °C,2.14 °C,3.03 °C,0.5 °C,1.18 °C
N[C@@H]1CCCC[C@H]1Oc1ccc2ncc(-c3cc4ccccc4o3)n2n1,0.63 °C,1.2 °C,1.01 °C,4.43 °C,0.17 °C,1.07 °C
CCn1ccc(Nc2ncc3c(n2)-c2c(nn(C)c2-c2ccc(-c4cnn(C)c4)cc2Cl)CC3)n1,3.73 °C,5.04 °C,2.25 °C,5.78 °C,0.81 °C,6.95 °C
CC#CCC(C)[C@H](O)/C=C/[C@@H]1[C@H]2C/C(=C/CCCC(=O)O)C[C@H]2C[C@H]1O (stereo partly specified),-0.29 °C,0.41 °C,0.31 °C,-0.77 °C,0.12 °C,-0.07 °C
Cc1nccn1-c1ccc(Sc2cccc(C3(C(N)=O)CCOCC3)c2)cc1,-0.23 °C,0.53 °C,-0.21 °C,0.36 °C,0.38 °C,-0.31 °C
CN1CCN(c2ccnc(NCCc3ccccc3)n2)CC1,0.08 °C,0.11 °C,0.22 °C,-0.49 °C,0.69 °C,-0.92 °C
Cc1nc2ccc(Oc3ccc(F)cc3)cc2c(=O)n1C[C@H]1CCCN(C(C)C)C1,0.92 °C,0.32 °C,0.35 °C,-0.38 °C,0.41 °C,0.12 °C
Cn1cc(-c2cnc3ccc4ccc(CS(=O)(=O)NCc5ccccn5)cc4c(=O)c3c2)cn1,4.08 °C,0.66 °C,0.15 °C,1.66 °C,-0.33 °C,5.91 °C
Cc1cn(CCN2CCN(c3ccccc3-c3cc(C#N)cc(C(=O)NCCCN4CCCC4)c3)CC2)c2ccccc12,0.13 °C,0.91 °C,-2.16 °C,-0.98 °C,0.52 °C,-0.16 °C
O=C(O)c1cc(F)c2nc(N3[C@@H]4CC[C@H]3C[C@@H](OCc3c(-c5ccccc5OC(F)(F)F)noc3C3CC3)C4)sc2c1,0.23 °C,0.38 °C,0.11 °C,-5.45 °C,-0.82 °C,-8.04 °C
COc1cc(N(C)c2ccnc3ccc(C(F)(F)F)cc23)cc(OC)c1OC,0.48 °C,-0.12 °C,1.1 °C,-0.36 °C,0.28 °C,-0.2 °C
CCCS(=O)(=O)Nc1ccc(F)c(Nc2ncnc3cnc(-n4cnc(C)c4)nc23)c1F,1.19 °C,1.1 °C,0.17 °C,0.89 °C,0.39 °C,-0.24 °C
